The campaign covered roughly 5,500 compounds. About 2,000 (36%) were called active. Roughly 18% stayed inconclusive and do not appear here. Rule as the data show it: active = normalized growth mostly below about 0.91 (no sharp cut-off); inconclusive = no clear call, values can overlap the other calls; inactive = mostly above about 0.92. This is one part of the list.
Experiment: chemical genetic growth profiling, strain panel (AID 1159580);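 also: tested at 20 µM; growth read once vehicle control cultures reached saturation at 30 °C; 1 = growth at the plate median or of vehicle wells; lower values mean less growth of the strain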
Conditions: S. cerevisiae deletion strains, growth OD

Measured: normalized growth

CC(CCC(=O)O)[C@H]1CCC2C3C(=O)C[C@@H]4CC(=O)CC[C@]4(C)C3CC(=O)[C@@]21C (stereo not given in full)
inactive: locus YAL021C, strain ccr4, active compounds read low 0.995 | locus YAL026C, strain drs2, active compounds read low 1 | locus YAL030W, strain snc1, active compounds read low 0.994 | locus YBL061C, strain skt5, active compounds read low 0.994 | locus YBR009C, strain hhf1, active compounds read low 0.995 | locus YBR023C, strain chs3, active compounds read low 0.993 | locus YBR171W, strain sec66, active compounds read low 0.982 | locus YBR231C, strain swc5, active compounds read low 0.994 | locus YBR279W, strain paf1, active compounds read low 0.982 | locus YCL011C, strain gbp2, active compounds read low 0.987 | locus YCL016C, strain dcc1, active compounds read low 0.984 | locus YCL061C, strain MRC1, active compounds read low 0.987 | locus YCL069W, strain vba3, active compounds read low 0.995 | locus YCR088W, strain abp1, active compounds read low 0.994 | locus YDL005C, strain med2, active compounds read low 0.986 | locus YDL040C, strain nat1, active compounds read low 0.991 | locus YDR001C, strain nth1, active compounds read low 0.993 | locus YDR069C, strain doa4, active compounds read low 1 | locus YDR137W, strain rgp1, active compounds read low 1.01 | locus YDR159W, strain sac3, active compounds read low 1.01 | locus YDR195W, strain ref2 0.999 | locus YDR297W, strain sur2, active compounds read low 0.996 | locus YDR334W, strain swr1, active compounds read low 0.993 | locus YDR335W, strain msn5, active compounds read low 0.997 | locus YDR392W, strain spt3, active compounds read low 0.932 | locus YEL003W, strain gim4, active compounds read low 1.01 | locus YEL037C, strain rad23, active compounds read low 0.99 | locus YEL061C, strain CIN8 (second series), active compounds read low 0.99 | locus YER015W, strain faa2, active compounds read low 1.01 | locus YER016W, strain bim1, active compounds read low 0.999 | locus YER111C, strain swi4, active compounds read low 0.998 | locus YER155C, strain BEM2 (second series), active compounds read low 0.999 | locus YFR010W, strain ubp6, active compounds read low 0.992 | locus YGL167C, strain pmr1, active compounds read low 0.992 | locus YGL173C, strain kem1, active compounds read low 0.989 | locus YGL227W, strain vid30, active compounds read low 0.985 | locus YGL240W, strain doc1, active compounds read low 1.01 | locus YGL253W, strain hxk2, active compounds read low 0.991 | locus YHR013C, strain ard1, active compounds read low 0.99 | locus YHR027C, strain rpn1, active compounds read low 0.995 | locus YHR030C, strain SLT2, active compounds read low 1.02 | locus YHR079C, strain IRE1, active compounds read low 1.02 | locus YHR142W, strain chs7, active compounds read low 0.952 | locus YJL092W, strain hpr5, active compounds read low 0.993 | locus YJL095W, strain BCK1 (second series), active compounds read low 0.991 | locus YJL095W, strain BCK1, active compounds read low 1.01 | locus YJL115W, strain asf1, active compounds read low 0.991 | locus YJL129C, strain trk1, active compounds read low 1.01 | locus YJL154C, strain vps35, active compounds read low 0.993 | locus YJL164C, strain tpk1, active compounds read low 0.99 | locus YJL166W, strain qcr8, active compounds read low 0.989 | locus YJL187C, strain SWE1, active compounds read low 0.99 | locus YJR066W, strain TOR1, active compounds read low 0.975 | locus YKL160W, strain elf1, active compounds read low 0.977 | locus YKR026C, strain gcn3, active compounds read low 0.993 | locus YKR091W, strain srl3, active compounds read low 0.99 | locus YLL001W, strain dnm1, active compounds read low 0.975 | locus YLL026W, active compounds read low 0.998 | locus YLL041C, strain sdh2, active compounds read low 0.993 | locus YLR027C, strain aat2, active compounds read low 0.991 | locus YLR113W, strain HOG1, active compounds read low 1.05 | locus YLR221C, strain rsa3, active compounds read low 0.964 | locus YLR258W, strain gsy2, active compounds read low 0.992 | locus YLR262C, strain YPT6 (second series), active compounds read low 1 | locus YLR320W, strain mms22, active compounds read low 0.971 | locus YLR342W, strain FKS1, active compounds read low 0.99 | locus YLR357W, strain rsc2, active compounds read low 0.986 | locus YLR370C, strain arc18, active compounds read low 0.993 | locus YLR384C, strain iki3, active compounds read low 0.978 | locus YML120C, strain ndi1, active compounds read low 0.989 | locus YMR058W, strain fet3, active compounds read low 0.999 | locus YMR125W, strain sto1, active compounds read low 0.982 | locus YMR129W, active compounds read low 0.99 | locus YMR205C, strain PFK2, active compounds read low 0.989 | locus YMR231W, strain pep5, active compounds read low 0.999 | locus YNL071W, strain lat1, active compounds read low 0.997 | locus YNL183C, strain NPR1, active compounds read low 0.997 | locus YNL209W, strain ssb2, active compounds read low 0.997 | locus YNL248C, strain rpa49, active compounds read low 0.982 | locus YNL322C, strain KRE1 (second series), active compounds read low 0.992 | locus YNR049C, strain mso1, active compounds read low 0.992 | locus YOR001W, strain rrp6, active compounds read low 1.02 | locus YOR070C, strain gyp1, active compounds read low 0.996 | locus YOR080W, strain dia2, active compounds read low 0.994 | locus YOR083W, strain WHI5, active compounds read low 0.969 | locus YOR106W, strain vam3, active compounds read low 0.974 | locus YOR231W, strain MKK1, active compounds read low 1.07 | locus YOR265W, strain rbl2, active compounds read low 0.998 | locus YOR270C, strain vph1, active compounds read low 0.957 | locus YOR290C, strain snf2, active compounds read low 0.993 | locus YPL051W, strain arl3, active compounds read low 1.01 | locus YPL078C, strain atp4, active compounds read low 0.98 | locus YPL106C, strain sse1, active compounds read low 0.975 | locus YPL240C, strain hsp82, active compounds read low 1 | locus YPL256C, strain CLN2, active compounds read low 1.02

Source: PubChem BioAssay AID1159580 (chemical genetic matrix, 2015)
